ST2 IL33 inh = IL1RL1 inhibition | Q01638 | AlphaLISA ST2-Fc/biotin-IL-33 interaction, 1 h | inhibition, % for hits at 17 µM | hit rate 2.3% among 78,000 | AID 1259354; in the data active = inhibition above about 30%
Target sequence (Q01638 whole entry, looked up): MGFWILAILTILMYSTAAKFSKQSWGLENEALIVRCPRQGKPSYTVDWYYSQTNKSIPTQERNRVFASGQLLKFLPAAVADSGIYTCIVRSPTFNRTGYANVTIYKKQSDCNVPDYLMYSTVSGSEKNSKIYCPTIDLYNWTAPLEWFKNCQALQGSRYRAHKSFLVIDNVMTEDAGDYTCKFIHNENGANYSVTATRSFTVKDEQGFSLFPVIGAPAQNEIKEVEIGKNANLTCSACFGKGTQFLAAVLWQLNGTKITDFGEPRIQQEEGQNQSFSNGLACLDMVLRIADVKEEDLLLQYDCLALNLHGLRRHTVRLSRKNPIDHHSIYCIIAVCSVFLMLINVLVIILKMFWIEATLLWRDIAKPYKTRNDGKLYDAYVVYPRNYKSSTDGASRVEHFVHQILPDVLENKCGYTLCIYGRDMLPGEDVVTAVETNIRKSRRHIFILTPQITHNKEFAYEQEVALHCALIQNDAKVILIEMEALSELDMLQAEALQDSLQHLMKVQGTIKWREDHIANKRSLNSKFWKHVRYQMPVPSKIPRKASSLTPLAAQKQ
The depositor's hits bear a star; i = inactive. This excerpt belongs to a sample that is enriched for hits.

SMILES	ST2 IL33 inh
Cc1cccc(Oc2coc3cc(OC(C)C(=O)OC(C)C)ccc3c2=O)c1 (stereo not given)	i
O=[N+]([O-])c1ccccc1/C=C/c1ccc2cccc(O)c2n1	41%*
CC(=O)Nc1ccc(NC2=CC(=NS(=O)(=O)c3ccccc3)c3ccccc3C2=O)cc1	83%*
Cc1ccccc1C1NC(=O)NC2=C1C(=O)CCC2 (stereo not given)	i
COc1ccc(/C=C(/C#N)c2nc(-c3cccs3)cs2)cc1OC	49%*
CCOC(=O)CN(Cc1ccc(Cl)cc1)S(=O)(=O)c1ccc(Br)cc1	i
COc1ccccc1C1CC(c2ccc(Br)cc2)=NN1S(=O)(=O)c1ccccc1 (stereo not given)	i
CCSCCOC(=O)C1=C(C)NC2=C(C(=O)CCC2)C1c1cccc(Br)c1 (stereo not given)	i
Cc1cc(OCCCn2cnc3ccccc3c2=O)ccc1C(C)C	i
Cc1ncc(CN2CCOC(CC(c3ccccc3)c3ccccc3)C2)n1C (stereo not given)	i
CCCOc1ccc(-c2nc3s/c(=C\c4ccc(OC)c(OC)c4)c(=O)n3n2)cc1	i
COc1ccc(CCNc2oc(COc3ccc(Cl)cc3)nc2C#N)cc1	38%*
O=C(NCCCN1CCCC1)c1cc2cc3ccc(Cl)cc3nc2o1	i
Cc1ccc(C2CC(C(F)(F)F)n3ncc(C(=O)Nc4cccnc4)c3N2)cc1 (stereo not given)	i
O=C(O)c1ccc(CN2Cc3[nH]cnc3C[C@H]2c2nc(-c3cccc([N+](=O)[O-])c3)no2)cc1	i
COc1ccc(NC(=O)c2ccc(Cl)cc2)cc1	i
O=C(NCc1ccccc1)NS(=O)(=O)c1ccccc1Cl	i
COc1cccc(N2CC(NC(=O)C3CCCCC3)CC2=O)c1 (stereo not given)	i
Cc1ccc(NS(=O)(=O)c2c(C)n[nH]c2C)cc1C	i
COc1ccc(-n2nc3cc(C)c(NC(=O)c4ccc(Cl)c([N+](=O)[O-])c4)cc3n2)cc1	i
CC(=O)NC(=O)c1cc2cc(Br)ccc2oc1=Nc1cccc(C#N)c1	33%*
O=C1c2ccccc2C(=O)c2c1cccc2S(=O)(=O)Nc1ccc(Cl)cc1	52%*
O=c1oc(-c2ccccc2)nc2c1C1(CCCC1)Cc1ccccc1-2	48%*
Oc1ccc(Nc2nc(-c3ccccn3)cs2)cc1	i
COc1ccc(C2=Cc3cc(OC)c(OC)cc3/C(=C/c3ccccc3)O2)cc1	i
SMILES	ST2 IL33 inh
CCc1nccn1CCC(=O)N1C[C@H]2CC=C(C)C[C@H]2C1	i
COc1ccc(C2CC(c3cccs3)=NN2C(C)=O)cc1 (stereo not given)	i
CCCCn1ncc(C)c1NC(=O)[C@H]1CCCO1	i
N=C1S/C(=C\c2ccc(-c3ccc([N+](=O)[O-])cc3)o2)C(=O)N1c1nccs1	34%*
CCSc1nc2c(c(=O)n1-c1ccc(F)cc1)SCC2	i
COC(=O)C1CCCCN1S(=O)(=O)NCc1ccccc1 (stereo not given)	i
CC1=N/C(=C\c2ccc(Br)cc2)C(=O)O1	i
CCc1ccc(-n2c(CN3CCN(C(=O)Nc4c(C)cccc4C)CC3)nc3cccnc32)cc1	i
COc1ccc2cc3cc(C(=O)NCCCOC(C)C)oc3nc2c1	i
O=C(Cn1cnc2c(cnn2-c2ccccc2)c1=O)NCc1ccco1	i
Cc1ccc(C)c(N2CCN(S(=O)(=O)c3ccc4c(c3)c(=O)n(C)c(=O)n4C)CC2)c1	i
COc1ccc(/C(N)=N\OC(=O)c2ccc3c(c2)OCO3)cc1OC	i
O=C(Nc1ccc(S(=O)(=O)Nc2ccc(F)cc2)cc1)c1ccccc1	i
COc1ccc2nc(N3CCC(C(=O)NC4CC4)CC3)sc2c1	i
COc1ccc(Br)cc1CC(=O)O	i
N[C@@H]1CC[C@@H](NC(=O)CCCc2cn[nH]c2)C1	i
Cc1nc2cc(OCc3cc(C(=O)N(C)CC4Cc5ccccc5O4)no3)ccc2s1 (stereo not given)	i
COc1ccc(Nc2cc(C)nc(Nc3ccc(NC(=O)CCC4CCCCC4)cc3)n2)cc1	40%*
NS(=O)(=O)c1ccc(Nc2nc(-c3ccccn3)cs2)cc1	i
COc1ccc(CN2CCN(c3cccc(C)c3C)CC2)c(OC)c1	i
O=S(=O)(c1ccccc1)N1N=C(c2ccccc2)CC1c1ccc(Cl)cc1 (stereo not given)	i
Cn1c(NCc2cc(Cl)ccc2O)nc2ccccc21	i
CC(=O)Nc1cccc(C(=O)c2cccc(NC(C)=O)c2)c1	i
Clc1ccc(-c2csc(=Nc3ccccc3)n2CCCN2CCOCC2)cc1	64%*
O=C(Cn1cnc2c(cnn2-c2ccc(Cl)cc2)c1=O)N1CCc2ccccc21	i
SMILES	ST2 IL33 inh
CN1CCN(C(=O)C2CNCCN2C(=O)c2ccc(Cl)cn2)CC1 (stereo not given)	i
c1ccc(C(Cn2ccnc2)n2ccnc2-c2ccccn2)cc1 (stereo not given)	i
CC1(C)CC(=O)C2=C(C1)OC(c1ccc(Cl)cc1Cl)C(C#N)=C2N (stereo not given)	i
O=C1CC(=O)Nc2cc(S(=O)(=O)Nc3ccc(F)c(Cl)c3)ccc2N1	i
Cc1ccc(C)c(C(=O)COC(=O)c2cc(=O)[nH]c3ccccc23)c1	i
c1ccc(CNc2nc(-c3ccccn3)cs2)cc1	36%*
O=S(=O)(c1ccccc1)c1nc(-c2ccc(F)cc2)oc1N1CCCCC1	i
OC[C@@H](Cc1ccccc1)n1cnnc1	i
CCOc1ccc(-c2nc3s/c(=C\c4ccc(OC)cc4)c(=O)n3n2)cc1	i
COc1ccccc1N1CCN(Cc2cc(OC)c(O)c(OC)c2)CC1	i
O=C(Nc1ccc2nc(-c3ccccn3)c(-c3ccccn3)nc2c1)N1CCOCC1	i
Cc1ccc(C(=O)/C=C(\c2ccccc2)N2CCCCC2)cc1	30%*
Cc1[nH]c2ccc(Br)cc2c(=O)c1CN(C)C	i
N#C/C(=C\Nc1ccc(S(N)(=O)=O)cc1)c1nc(-c2ccc(Cl)cc2)cs1	i
CCc1ccc(CN2CCC3(CCC(=O)N(C)CC3)CC2)nc1	i
COc1ccc(C(=O)Nc2ccc(Nc3nc(C)cc(Nc4ccccc4)n3)cc2)cc1OC	i
CC(C)c1cc(NC2CC(=O)N(CC(C)(C)C)C2)nc(C(F)(F)F)n1 (stereo not given)	31%*
COc1ccc(N=Cc2c(O)n(-c3ccccc3C)c(=O)c3ccccc23)cc1OC	48%*
CC(=O)O[C@@H]1CC2C(C)(C)C(=O)C=C[C@]2(C)C2CC[C@]3(C)C(=CC(=O)[C@H]3c3ccoc3)[C@@]21C (stereo not given in full)	i
COc1ccc(C(=O)Nc2ccc(Nc3nc(C)cc(Nc4ccc(C)cc4)n3)cc2)cc1OC	i
COC(=O)C1C(=O)C2=C(CC1C)NC(C)=C(C(=O)OC(C)C)C2c1ccc(C)cc1 (stereo not given)	i
Cc1ccc(C2=NN(C(=O)CCC(=O)O)C(c3cn(-c4ccccc4)nc3-c3ccccc3)C2)cc1 (stereo not given)	i
O=C(Nc1cccc(-c2ccc(F)cc2)c1)C1CCCN(C(=O)c2cccs2)C1 (stereo not given)	i
CC(C)COc1ccc2c(c1)c1c3n2CCNC3CCC1 (stereo not given)	i
O=C(c1cc2ccccc2o1)N1CCN=C1SCc1cccc(C(F)(F)F)c1	i
O=C(CN1C(=O)/C(=C/c2ccccc2F)Sc2ccccc21)N1CCCCC1	39%*
CCCOc1ccc2oc(=O)c3c(c2c1)CCCN3C(=O)CN1CCN(c2ncccn2)CC1	i
Cc1ccc(-n2c(SCC(=O)N3CCCCCC3)nc3c(c2=O)SCC3)cc1	i
COc1ccc(-c2noc([C@@H]3C[C@H](NC(=O)CCC(=O)O)CN3C)n2)cc1	30%*

Screening data deposited in PubChem by Paczesny and Yang Labs, IUPUI and University of Michigan.
